According to the supplement of paper PMC7695840:
Where a name gives a salt, the structure may show the parent alone.

Experiments:
[1] = tested on: Staphylococcus aureus MW2 delta-mecA (mecA-); test: normalized GFP fluorescence (growth of mecA- strain) (fraction of control range); higher = more growth of mecA- strain; conditions: compound concentration: 150 uM; cefoxitin: subinhibitory; fluorescent label: GFP
Outline: (§1)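 S. aureus MW2 cells, pre-induced, were used as a 1:1 mix of a DsRed strain carrying the gene and a GFP strain lacking it, in LB with a subinhibitory antibiotic dose set each day. At 5 µL/well they were placed onto 150 μM compound (1.5% DMSO) in 1536-well plates, one replicate, and kept unshaken for 20 h at 37 °C, 90% humidity. After DsRed (540/590) and GFP (485/520) reads scaled per plate to single-strain control medians, plates with high untreated ratios and rows with DsRed/GFP >10 were excluded.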

[2] = tested on: Staphylococcus aureus MW2 (mecA+); test: normalized DsRed fluorescence (growth of mecA+ strain) (fraction of control range); higher = more growth of mecA+ strain; conditions: compound concentration: 150 uM; cefoxitin: subinhibitory; fluorescent label: DsRed
Outline: as §1

NCCc1ccc(O)c(O)c1
normalized GFP fluorescence [1]: 0.483 | normalized DsRed fluorescence [2]: 0.728

COC(=O)[C@@H]1[C@H]2C[C@H]3c4[nH]c5ccccc5c4CCN3C[C@@H]2CC[C@@H]1O
normalized GFP fluorescence [1]: 0.259 | normalized DsRed fluorescence [2]: 0.809

CC(C)NCC(O)COc1ccc(CCOCC2CC2)cc1 (stereo unspecified) [Betaxolol hydrochloride (Betoptic)]
normalized GFP fluorescence [1]: 0.372 | normalized DsRed fluorescence [2]: 0.674

Nc1nc2[nH]cc(CCc3ccc(C(=O)N[C@@H](CCC(=O)O)C(=O)O)cc3)c2c(=O)[nH]1
normalized GFP fluorescence [1]: 0.937 | normalized DsRed fluorescence [2]: 0.63

COc1ccccc1OCC(O)COC(N)=O (stereo unspecified)
normalized GFP fluorescence [1]: 0.207 | normalized DsRed fluorescence [2]: 0.692

CC(C)c1nc(CN(C)C(=O)N[C@H](C(=O)N[C@@H](Cc2ccccc2)C[C@H](O)[C@H](Cc2ccccc2)NC(=O)OCc2cncs2)C(C)C)cs1 [Ritonavir]
normalized GFP fluorescence [1]: 0.0352 | normalized DsRed fluorescence [2]: 1.01

CNCCCN1c2ccccc2CCc2ccccc21
normalized GFP fluorescence [1]: 0.0357 | normalized DsRed fluorescence [2]: 1.99

Cc1cnc(NC(=O)C2=C(O)c3ccccc3S(=O)(=O)N2C)s1
normalized GFP fluorescence [1]: 0.204 | normalized DsRed fluorescence [2]: 0.469
